# PubChem BioAssay (NCATS)
# Records with an inconclusive call do not appear. A number with no mark means an inactive call. Calls of active or inactive are those of the source. Calls follow the shape of the dose curve; as a rule, active = well fitted curve in the direction sought with a large enough effect; inconclusive = small, poorly fitted or top-dose-only effect, or another doubt; inactive = no such curve, though single readings can be large; an effect the other way counts as inactive or inconclusive.
# Experiment: Primary qHTS for inhibitors of nuclear receptor binding SET domain protein 2 (NSD2) in an isogenic RCH-ACV NSD2 p.E1099K mutant (9B) (AID 1645876)
# Details: RCH-ACV NSD2 E1099K (9B) viability, CellTiter-Glo, 72 h; series mostly up to 44.9 µM; activity change, negative = viability loss: at the top concentration
# % is scaled to controls: 0 for no effect and ±100 for the full control effect; potency is read from the fitted curve at half-maximal effect.
# Also: nearly all actives have a fitted effect of over 70% in size.
SMILES,"activity change, negative = viability loss",Potency
CCc1c(C(=O)C(N)=O)c2c(OCC(=O)O)cccc2n1Cc1ccccc1,5.95%,
CC(=O)[O][Hg][c]1ccccc1,,596 nM (active)
CCCN(CCC)c1c([N+](=O)[O-])cc(S(N)(=O)=O)cc1[N+](=O)[O-],,9690 nM (active)
O=C(O)CNC(=O)c1c(O)c2ccccc2n(Cc2ccccc2)c1=O,-15.1%,
CC(O)CN1CCN(CC(=O)[O-])CCN(CC(=O)[O-])CCN(CC(=O)[O-])CC1.[Gd+3] (configuration not stated),4.35%,
O=C(Nc1ccncc1)C(=O)c1cn(Cc2ccc(Cl)cc2)c2ccccc12,,263 nM (active)
O=C(O)COc1nc(Cl)c(Cl)cc1Cl,-16.3% [at 91.9 µM],
O=C(NCC1CCOCC1)c1cnc(Nc2ccc(Cl)cc2Cl)nc1C(F)(F)F,5.08%,

# Experiment: Primary qHTS for inhibitors of nuclear receptor binding SET domain protein 2 (NSD2) in an RCH-ACV wild type WT cells (2C) (AID 1645877)
# Details: RCH-ACV (leukaemia line) NSD2 WT (2C) viability, CellTiter-Glo, 72 h; series mostly up to 44.9 µM; activity change, negative = cell killing: at the top concentration
SMILES,outcome,Potency,"activity change, negative = cell killing"
CCc1c(C(=O)C(N)=O)c2c(OCC(=O)O)cccc2n1Cc1ccccc1,inactive,,
CC(=O)[O][Hg][c]1ccccc1,,531 nM (active),
CCCN(CCC)c1c([N+](=O)[O-])cc(S(N)(=O)=O)cc1[N+](=O)[O-],,12200 nM (active),
O=C(O)CNC(=O)c1c(O)c2ccccc2n(Cc2ccccc2)c1=O,,,-12.4%
CC(O)CN1CCN(CC(=O)[O-])CCN(CC(=O)[O-])CCN(CC(=O)[O-])CC1.[Gd+3] (configuration not stated),,,9.79%
O=C(Nc1ccncc1)C(=O)c1cn(Cc2ccc(Cl)cc2)c2ccccc12,,235 nM (active),
O=C(O)COc1nc(Cl)c(Cl)cc1Cl,,,2.37% [at 91.9 µM]
O=C(O)c1cc(Oc2ccc(C(F)(F)F)cc2Cl)ccc1[N+](=O)[O-],,,-23.7%
O=C(NCC1CCOCC1)c1cnc(Nc2ccc(Cl)cc2Cl)nc1C(F)(F)F,,,1.06%
